# From PubChem BioAssay AID430 (Sanford-Burnham Center for Chemical Genomics, 2006)
# The whole screen tested about 63,000 compounds, of which about 1,100 (1.7%) were called active. This is one part of a sample in which actives are shown more often than they occur. Rule as the data show it: active = cytotoxicity above about 50%; inactive = the rest. Results with a measured potency or affinity are listed apart.
# Experiment: cytotoxicity in HPDE-C7 cells, cell-based, fluorescence, HTS (AID 430);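 also: cells exposed to compound for 48 hours before viability readout; 0% = vehicle and 100% = reference cytotoxic drug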
# Details: HPDE-C7 pancreatic duct cells viability, at 10 µM, stronger effect = higher value
row,Compound,cytotoxicity
1,CCC(c1nnnn1C(C)(C)C)N(CCOC)Cc1cc2cccc(C)c2n2nnnc12 (stereo unspecified),5.7% (inactive)
2,O=c1oc2ccccc2n1CSc1nc2ccccc2s1,-4% (inactive)
3,O=C(c1cc(-c2ccc3c(c2)OCO3)on1)N1CCN(c2ccccc2)CC1,20.6% (inactive)
4,c1ccc(-c2cn3nc(-c4ccccc4)sc3n2)cc1,-10.8% (inactive)
5,Cc1cc(C)c2cc3c(ccn3C3OC[C@H](O)[C@H](O)[C@H]3O)cc2n1 (stereo partly specified),-2.7% (inactive)
6,COc1ccc(-c2noc(CSc3nc4ccccc4c(=O)n3-c3ccccc3)n2)cc1OC,-10.3% (inactive)
7,O=C(c1cccn2c(=O)c3ccc(Cl)cc3nc12)N1CCN(Cc2ccc3c(c2)OCO3)CC1,-0.1% (inactive)
8,O=C(Nc1ccccc1N1CCN(C(=O)c2ccccc2)CC1)c1cc2ccccc2o1,-8.3% (inactive)
9,O=C(Cn1cnnn1)Nc1ccccc1Cc1ccccc1,-2.5% (inactive)
10,O=S(=O)(c1ccccc1)N1CCN(C2CCN(Cc3ccccc3)CC2)CC1,22.9% (inactive)
11,Cc1c(-c2nc(N)nc(Nc3ccccc3F)n2)oc2ccccc12,15% (inactive)
12,COc1ccc(C(O)CNc2ccc(C)cc2)cc1 (stereo unspecified),-2.1% (inactive)
13,COC(=O)c1cc2c(cc1Cl)SC(=NCCCN1CCOCC1)NS2(=O)=O,-1.2% (inactive)
14,C=CCn1c(NCCO)nc2sc3c(c2c1=O)CCC3,62.9% (active)
15,CC[C@]1(O)CC2CN(CCc3c([nH]c4ccccc34)[C@@](C(=O)OC)(c3cc4c(cc3OC)N(C=O)[C@H]3[C@@](O)(C(=O)OC)[C@H](OC(C)=O)[C@]5(CC)C=CCN6CC[C@]43[C@@H]65)C2)C1 (stereo partly specified),66.3% (active)
16,CCCCOC(=O)CSc1nc(N)c(C#N)c(-c2ccc(OC)cc2)c1C#N,-16% (inactive)
17,CCC(=O)N1CCN(c2ccc(NC(=O)c3ccc4c(c3)OCO4)cc2)CC1,-5.7% (inactive)
18,COC(=O)c1ccccc1OC(=O)c1ccc(Br)o1,7.5% (inactive)
19,COCC(C)NC(=O)CCS(=O)(=O)c1nc(-c2ccc(OC)cc2)cc(C(F)(F)F)n1 (stereo unspecified),66.1% (active)
20,Cn1c(SCc2c(F)cccc2Cl)nnc1-c1cccs1,-2.8% (inactive)
21,Cc1cc(C(=O)COC(=O)c2ccc3c(c2)OCO3)c(C)n1Cc1cccs1,-3.8% (inactive)
22,Cc1csc2nc(CCNS(=O)(=O)c3ccc4c(c3)OCCO4)cn12,3.5% (inactive)
23,N#CC1=C(N)NC(SCC(=O)O)=C(C#N)C12CCCC2,4.9% (inactive)
24,O=C(O)c1cc(Cl)ccc1NC(=O)C1CCCO1 (stereo unspecified),-8.9% (inactive)

row,Compound,cytotoxicity
1,CCN1C(=O)c2cccc3c(S(=O)(=O)Nc4ncccc4C)ccc1c23,23.7% (inactive)
2,COc1ccc([C@@H]2[C@H]3CN(C(C)=O)CC=C3C(C#N)=C(N)C2(C#N)C#N)c2ccccc12,-8.9% (inactive)
3,CN(CC(=O)NC1CCCc2ccccc21)S(=O)(=O)c1ccc2c(c1)c(=O)n(C)c(=O)n2C (stereo unspecified),-10.5% (inactive)
4,N#Cc1c(-c2ccco2)nc(SCc2ccc(F)cc2)[nH]c1=O,54.3% (active)
5,Cc1ccc(C(=O)Nc2ncc(Cc3ccc(F)cc3)s2)o1,57.5% (active)
6,CCCOC(=O)c1[nH]c2c(c1C)C(=O)CC(c1ccc(OC)c(OC)c1)C2 (stereo unspecified),-5.7% (inactive)
7,COc1cc(C2C3=C(CC(c4ccco4)CC3=O)Nc3ccccc3N2C(C)=O)cc(OC)c1OC (stereo unspecified),-7.9% (inactive)
8,CCn1c(SCC(=O)Nc2ccc3c(c2)OCO3)nc2c1c(=O)n(C)c(=O)n2C,-19.3% (inactive)
9,CCOC(=O)c1ccc2ncc(C(=O)OCC)c(NCCCN3CCOCC3)c2c1,3% (inactive)
10,Nc1nc(F)nc2c1ncn2[C@@H]1O[C@H](CO)[C@@H](O)[C@@H]1O,13.2% (inactive)
11,COc1ccccc1N1CCN(C(=O)c2ccc(CS(=O)(=O)c3ccccc3OC)o2)CC1,-8.2% (inactive)
12,CCOc1ccccc1NC(=O)CN(c1cc(C)cc(C)c1)S(=O)(=O)c1c(C)noc1C,6.7% (inactive)
13,CCCCc1ccc(NC(=O)COCC)cc1,-12.8% (inactive)
14,Cc1c(N=Cc2cc3c(cc2Cl)OCO3)c(=O)n(-c2ccccc2)n1C,-3.1% (inactive)
15,CC(=O)c1cc2c(cc1NC(=O)C1CC=CCC1C(=O)O)OCO2 (stereo unspecified),-5.7% (inactive)
16,CCOC(=O)N1CCN(C(=O)CSc2nnc(Cc3cccn3C)n2CCc2ccccc2)CC1,-10.2% (inactive)
17,COc1ccc(CN(C)C2CCCCC2)cc1,12.6% (inactive)
18,O=C(Nc1ccc(-c2nc3ncccc3o2)cc1)c1ccco1,1.1% (inactive)
19,O=C(O)CSc1cccc2cccnc12,-7.9% (inactive)
20,COc1cccc(-c2nnc3sc(-c4ccco4)nn23)c1,58% (active)
21,Clc1ccccc1-c1nnc2sc(-c3ccco3)nn12,-6.1% (inactive)
22,COC(=O)Cc1ccc(NC(=O)c2ccc(Br)o2)cc1,-2.2% (inactive)
23,Cn1c(C(=O)Nc2ccc3c(c2)OCO3)cc2c(=O)n(C)c3ccccc3c21,18% (inactive)
24,COc1cc(C)c(Br)cc1S(=O)(=O)N1CCOCC1,-9.6% (inactive)

row,Compound,cytotoxicity
1,Cn1cccc1CNC(=O)Nc1ccc(Cl)cc1,-23.2% (inactive)
2,Cc1cc(C)n(-c2nnc(C)n2/N=C/c2cc(Br)ccc2OCc2ccccc2)n1,57.6% (active)
3,Cc1cc(C(=O)N2CCN(c3cccc(Cl)c3)CC2)c(C)o1,53.3% (active)
4,COc1cc(NS(=O)(=O)c2ccc(OC)c(C)c2C)c(OC)cc1Cl,60.7% (active)
5,CN(C)CCOc1nc(-c2ccccc2)nc2c1oc1ccccc12,56.4% (active)
6,COC(=O)c1[nH]c2c(c1C)C(=O)CC(c1cc(OC)ccc1OC)C2 (stereo unspecified),31.5% (inactive)
7,COc1cccc(Cn2c(-c3nonc3N)nc3ccccc32)c1,53.8% (active)
8,COC(=O)c1cc(COC(=O)c2cccnc2SC)oc1C,-9.4% (inactive)
9,CC1(C)Cc2c(C#N)c(SCc3ccccc3)nc(N3CCOCC3)c2CO1,18.9% (inactive)
10,Cc1noc(C)c1CSc1ncnc2ccccc12,4.7% (inactive)
11,Cc1ccc(S(=O)(=O)NCC(=O)N2CCCCC2)cc1,-15.4% (inactive)
12,COc1cccc2sc(Nc3nnc(-c4cccs4)o3)nc12,65.3% (active)
13,CCOC(=O)CSC1=C(C#N)C(c2ccco2)C(C(=O)Nc2cccc(C(F)(F)F)c2)=C(C)N1 (stereo unspecified),12.4% (inactive)
14,COc1cc2[nH]c(=O)n(CCC(=O)N3CCN(c4cc(Cl)ccc4C)CC3)c(=O)c2cc1OC,63.8% (active)
15,CCOc1ccc2[nH]c(=O)c(CN(Cc3ccco3)C(=O)c3ccc(Br)cc3)cc2c1,22.7% (inactive)
16,O=c1nc2n(c3ccccc13)Cc1ccccc1-2,-1.4% (inactive)
17,COc1cc(-c2ccc(NC(=O)CN3CCCCC3)c(OC)c2)ccc1NC(=O)CN1CCCCC1,-11.3% (inactive)
18,COc1ccc(-n2nc(C(=O)N3CCC(C#N)CC3)c3c4ccccc4n(C)c3c2=O)cc1,-4.7% (inactive)
19,CCc1cc(C(=O)Cc2nc3ccccc3[nH]2)c(O)cc1O,9.1% (inactive)
20,Cc1ccc(-c2noc(-c3cccs3)n2)cc1,0.6% (inactive)
21,CCOC(=O)CSC1=C(C#N)C(c2ccc(C)o2)CC(=O)N1 (stereo unspecified),68.5% (active)
22,COC(=O)C(C)NS(=O)(=O)c1ccc(NC(C)=O)cc1 (stereo unspecified),-12.8% (inactive)
23,Cc1ccccc1S(=O)(=O)Cc1ccc(C(=O)N2CCN(c3ccc(F)cc3)CC2)o1,-10% (inactive)
24,COc1ccc2nc(-c3ccccc3)[nH]c2c1,-3.7% (inactive)

row,Compound,cytotoxicity
1,c1ccc(COc2ccc(OCCCn3cncn3)cc2)cc1,-20.8% (inactive)
2,Cc1cccc(C)c1-n1nnnc1S(=O)(=O)Cc1ccccc1Cl,1% (inactive)
3,COC(=O)CC(=O)CSc1nc2c(cc1C#N)CCCCC2,10.3% (inactive)
4,CCOC(=O)CCNC(=O)CNC(=O)OCc1ccccc1,-3.8% (inactive)
5,Cc1cc(C(=O)N2CCN(S(C)(=O)=O)CC2)sc1-c1ccccc1,-3% (inactive)
6,CC1(N2CCOCC2)CC2(O)C(=[N+]1[O-])CCc1c2no[n+]1[O-] (stereo unspecified),60.2% (active)
7,CC(=NCc1ccccc1)C1=C(O)COC1=O,2.9% (inactive)
8,Nc1nnc(SCc2ccccc2Cl)s1,8.4% (inactive)
9,Cc1c(C(=O)N2CCCC2)oc2c1-c1[nH]ncc1CC2,1% (inactive)
10,O=C(c1ccccc1)c1ccc(OCC(O)CN2CCOCC2)cc1 (stereo unspecified),6.6% (inactive)
11,CCCCc1ccc(NC(=O)CSC2=C(C#N)C(c3ccco3)C3=C(CCCC3=O)N2)cc1 (stereo unspecified),72.2% (active)
12,O=C(CSc1nc2ccccc2c(=O)n1CCC(=O)N1CCCCC1)NCc1ccccc1,-24.2% (inactive)
13,CCOc1ccc(NS(=O)(=O)c2cc(Cl)ccc2OC)cc1,-8.2% (inactive)
14,Cc1cc(C)c(C#N)c(SCS(=O)Cc2ccc(Cl)cc2)n1 (stereo unspecified),50.3% (active)
15,COc1ccc(CCN2CC(C(=O)O)CC2=O)cc1 (stereo unspecified),1.2% (inactive)
16,COc1ccc(C(C(=O)OC(C)CN(C)C)c2ccccc2)cc1 (stereo unspecified),4.3% (inactive)
17,COc1ccc(/C=N/n2cnnc2SCCO)cc1OC,-14.1% (inactive)
18,CCOCc1nnc(NC(=O)CSCc2ccccc2)s1,-3.4% (inactive)
19,CSc1nc2ccc(NS(=O)(=O)c3ccc(Cl)s3)cc2s1,55.3% (active)
20,CC1(C)Cc2c(sc3c2c(=N)n(Cc2ccco2)c(=O)n3CC(=O)Nc2ccccc2)CO1,5.3% (inactive)
21,COCCNC(=O)C(C)OC(=O)c1cc2occc2n1C (stereo unspecified),-3.5% (inactive)
22,COc1ccc(/C(O)=C2\C(=O)C(=O)N(c3cc(C)on3)C2c2ccccc2OC)cc1 (stereo unspecified),-1.9% (inactive)
23,CSc1ccccc1NC(=O)c1cnc2scc(C)n2c1=O,-4.8% (inactive)
24,CCOc1ccc(N(CC(=O)Nc2ccccc2C)S(=O)(=O)c2c(C)noc2C)cc1,65.3% (active)
